# Screening data deposited in PubChem by National Center for Advancing Translational Sciences (NCATS).
# JMJD2A Tudor inh: JMJD2A Tudor domain (human) inhibition; O75164; AID 504339; AlphaScreen JMJD2A-Tudor / H3K4me3 peptide binding; Potency, µM (series often up to 114 µM), inactives show at the highest dose activity change, negative = inhibition, actives largely listed as inhibitors; 390,000 compounds, 4.4% hits; also: % is scaled to controls: 0 for no effect and ±100 for the full control effect; nearly all actives have a fitted effect of over 50% in size
# GLS inh: blocks human kidney-isoform glutaminase activity; GLS enzymatic activity, qHTS titration; Potency, µM (doses to about 45.5 µM), inactives show at the top dose activity change, negative = inhibition, usual class: inhibitors; AID 624170; 410,000 compounds, 0.21% hits; O94925; also: % is scaled to controls: 0 for no effect and ±100 for the full control effect
#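 Human kidney-isoform GLS in 45 mM KH2PO4 pH 8.2, 0.02% Tween-20, with compound, started with 1mM L-Glutamine (added stock). Glutamate oxidase/HRP/Amplex red coupled fluorescence read at start and after 30 min at RT.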
# L3MBTL1 inh: L3MBTL1 (human) inhibition. AlphaScreen L3MBTL1–H3K9me1 peptide binding. Potency, µM (titrated, usually from 57.1 µM), for inactives: at the top dose activity, negative = inhibition, most hits filed as inhibitors. 230,000 compounds, 0.66% hits; also: % is scaled to controls: 0 for no effect and ±100 for the full control effect; nearly all actives have a fitted effect of over 60% in size
#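 L3MBTL1 (50 nM) pre-complexed 30 min with biotinylated H3(1-15)K9me1 peptide (75 nM), then compounds added for 30 min at room temperature; AlphaScreen streptavidin donor/nickel chelate acceptor beads (10 ug/mL final) read after 30 min dark incubation.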
# BAZ2B block: BAZ2B (human) inhibition; Q9UIF8; 360,000 compounds, 4.4% hits; AID 504333; Potency, µM (highest dose often 114 µM), without a hit: at the top dose activity change, negative = inhibition, most hits filed as inhibitors; AlphaScreen BAZ2B-H3K14Ac peptide displacement; also: % is scaled to controls: 0 for no effect and ±100 for the full control effect; nearly all actives have a fitted effect of over 60% in size
#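 In this displacement format the biotinylated H3(5-23) peptide acetylated at Lys14 serves as ligand at 50 nM, with BAZ2B at 50 nM in PBS pH 7.4 containing 0.01% Tween-20. Donor and acceptor beads are 10 ug/mL final.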
# HP1b binding inh: inhibitors of HP1-beta chromodomain binding to methylated histone tails; P83916; AlphaScreen HP1-beta / biotin-H3K9me3 peptide binding; Potency, µM (doses to about 114 µM), for the others: at the top dose activity change, negative = inhibition, usual class: inhibitors; 390,000 compounds, 0.56% hits; also: nearly all actives have a fitted effect of over 70% in size
#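 Compound inhibition of the preformed complex between 50 nM HP1-beta and 50 nM biotinylated H3K9me3 peptide was read by AlphaScreen. Buffer was PBS pH 7.4 with 0.01% Tween-20. Incubations ran 30 min at room temperature, with 10 ug/mL donor/acceptor beads.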
# G9a inh: blocks human histone lysine methyltransferase G9a. Q96KQ7. G9a H3K9 monomethylation, AlphaScreen, 2 h. Potency, µM (doses to about 102 µM), for inactives: top-dose activity, negative = inhibition, usual class: inhibitors. 350,000 compounds, 8.8% hits. AID 504332; also: % is scaled to controls: 0 for no effect and ±100 for the full control effect; nearly all actives have a fitted effect of over 75% in size
#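 Chemiluminescent proximity detection of H3K9 monomethylation, read after 10 min bead incubation in the dark. Reaction: 20 nM G9a, 500 nM biotin-H3K9 peptide, 20 uM SAM cofactor, 2 h, room temperature, following 15 min enzyme-compound preincubation.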
# Starred values were filed as active, the others as inactive; ? = inconclusive; . = not tested or not shown; ! = not active in a repeat; [ ] = dose if it differs, or a comment. Rows were chosen to be rich in hits. Some 10% of all compounds tested hit in one or more screens of this group. Calls follow the shape of the dose curve; as a rule, active = well fitted curve in the direction sought with a large enough effect; inconclusive = small, poorly fitted or top-dose-only effect, or another doubt; inactive = no such curve, though single readings can be large; an effect the other way counts as inactive or inconclusive. Potency is read from the fitted curve at half-maximal effect.
SMILES,JMJD2A Tudor inh,GLS inh,L3MBTL1 inh,BAZ2B block,HP1b binding inh,G9a inh
Cc1scc(CN2CCN(c3ccc(F)cc3)CC2)c1C,?,10%,.,-38%,13%,?
Cc1cc(C(=O)CSc2nnc(N)s2)c(C)n1-c1c(C)n(C)n(-c2ccccc2)c1=O,-24%,1%,.,-9%,1%,50µM*
CC(=O)c1ccc(NC(=O)CNc2cc(S(=O)(=O)N3CCOCC3)ccc2N2CCCC2)cc1,?,25%,-3%,-33%,-16%,35µM*
Cn1cccc1/C=C1\SC(=S)N(NC(=O)c2cccc(Cl)c2)C1=O,28µM*,-4%,-16%,28µM*,?,22µM*
CCCNC(=O)c1nn2c(C(F)(F)F)cc(-c3ccccc3)nc2c1Br,-10%,8%,8%,8%,37%,-7%
CC(=O)Nc1nc(C)c(-c2csc(Nc3ccc(O)cc3)n2)s1,50µM*,8%,-10%,50µM*,?,4.5µM*
COc1cc(CN(C(=O)COc2ccc(Br)cc2)c2ccccn2)cc(OC)c1OC,-5%,5%,.,-9%,34%,-8%[59 µM]
O=C(O)c1ccc2c(ccc3nn(-c4ccc(/C=C/c5ccc(-n6nc7ccc8cc(C(=O)O)ccc8c7n6)cc5[S+](=O)([O-])[O-])c([S+](=O)([O-])[O-])c4)nc32)c1,18µM*,.,.,.,?,.
Cc1c(NC(=S)NC(=O)c2cccc(Br)c2)c(=O)n(-c2ccccc2)n1C,-10%,20%,1%,1%,6%,.
CC1Cc2cc(/C(O)=C3/C(=O)C(=O)N(CCCn4ccnc4)C3c3cccc([N+](=O)[O-])c3)ccc2O1 (stereo not given),-29%,6%,.,?,-4%,50µM*
CCN(Cc1ccccc1)C(=O)CN(c1ccc(OC)cc1)S(=O)(=O)c1c(C)nn(C)c1C,-18%,7%,.,.,16%,0%[59 µM]
Cc1ccc(NC(=O)CSc2nc(=O)n(Cc3cccnc3)c3c2CCC3)cc1F,-17%,-3%,.,-6%,-4%,5%[59 µM]
CCn1c(SCC(=O)c2ccc(Cl)cc2)nnc1-c1ccoc1C,50µM*,21%,-6%,4%,-26%,52%[59 µM]
C=CCN1C(=O)N/C(=C/c2ccc(N3CCOCC3)o2)C1=O,.,.,1%,1%,.,32µM*
CC(C)N1CCc2[nH]c(=S)[nH]c(=O)c2C1,?,-5%,44%,16%,1%,40µM*
OC1CCN(Cc2cccc3ccccc23)CC1,79µM*,-1%,-4%,50µM*,?,?
Cc1ccc(NC(=O)CCCCCC2NC(=O)NC2C)cc1 (stereo not given),0.35µM*,5%,.,0.79µM*,1.1µM*,?
COC(=O)c1ccc(/C=N/N2CCN(Cc3ccc(Cl)cc3)CC2)cc1,-10%,3%,-4%,-34%,36%,-8%
CCCCN(C(=O)c1ccc([N+](=O)[O-])o1)c1c(N)n(CC(C)C)c(=O)[nH]c1=O,-5%,1%,2%,1%,5%,28µM*
Cc1ccc(C(=O)OCC(=O)Nc2ccccc2)cc1NC(=O)c1ccco1,5%,1%,2%,.,15%,8%[59 µM]
COc1ccc(CNC(=O)Cn2c(=O)nc(-c3ccccc3F)c3cc(Cl)ccc32)cc1,-5%,-8%,.,-19%,26%,-33%[12.7 µM]
CC(C)C[C@@H](CN)NC(=O)c1nc[nH]c1C(=O)N[C@@H](C)C(=O)CNC[C@H](CC(C)C)NC(=O)c1nc[nH]c1C(=O)N[C@@H](Cc1ccccc1)C(=O)O,79µM*,?,.,.,48%,.
O=S(=O)(c1ccc2c(c1)CCN2)N1CCCCCC1,-23%,-9%,.,-13%,6%,-3%[59 µM]
CN1CCO/C1=C(\C(Cl)=C(Cl)Cl)[N+](=O)[O-],56µM*,-1%,21%,50µM*,23%,20µM*
Cc1cc(OCCN2CCC(Cc3ccccc3)CC2)ccc1[N+](=O)[O-],?,-13%,.,?,?,40µM*
SMILES,JMJD2A Tudor inh,GLS inh,L3MBTL1 inh,BAZ2B block,HP1b binding inh,G9a inh
COc1ccc2cc3c(N)nn(C(=O)c4ccc(F)cc4)c3nc2c1,-17%,1%,.,-14%,37%,.
Cc1cccc(Cn2c(O)c(N=NC(=S)Nc3ccccc3F)c3ccccc32)c1,10µM*,3%,.,8.9µM*,-12%,8.9µM*
N=c1n(CCN2CCCCC2)c2ccccc2n1CC(=O)c1cccc([N+](=O)[O-])c1,-24%,17%,-5%,?,14%,45µM*
COc1ccc(C2=NOC(C(=O)Nc3ccc4c(c3)OCO4)C2)cc1 (stereo not given),-34%,-3%,.,-13%,14%,?
C=CCOc1cccc(C(=O)N2CCCC(CCC(=O)NCc3ccccc3F)C2)c1 (stereo not given),-3%,19%,33%,0%,29%,.
COc1ccc(CNC2C[C@H]3CCCC(=O)N4CC[C@@H](C2)[C@@H]34)cc1 (stereo not given in full),-12%,3%,-1%,.,21%,37%
COC(=O)c1ccc([C@@H]2Nc3c(OC)ccc(C)c3[C@@H]3C=CC[C@@H]32)cc1,?,-20%,.,?,-8%,3.2µM*
COc1ccc(NC(=O)C(C)n2c(C)c3cnn(-c4ccccc4)c(=O)c3c2C)cc1Cl (stereo not given),-20%,-14%,.,-3%,-2%,10%[59 µM]
CSCc1ccc(C(=O)NC2CC(C)(C)Cc3c2cnn3-c2ccc(F)cc2)o1 (stereo not given),?,2%,.,-37%,7%,-25%[59 µM]
O=C(CCn1cnc(-c2ccccc2)c1-c1ccccc1)N/N=C/c1ccccc1O,25µM*,18%,0%,?,?,45µM*
Cc1ccc(C(=O)NCc2ccco2)cc1[N+](=O)[O-],-23%,-4%,-7%,-6%,19%,-4%[59 µM]
COc1ccc(NC(=O)CCC(=O)N/N=C/c2ccncc2)cc1,7%,-5%,9%,-5%,53%,22µM*
CN1C(=O)Cc2cc(S(=O)(=O)CCC(=O)Nc3ccc(Cl)cc3)ccc21,-5%,-7%,.,0%,30%,-18%[59 µM]
CSc1ccc2c(c1)N(CCC1CCCCN1C)c1ccccc1S2 (stereo not given),50µM*,0%,-7%,32µM*,?,18µM*!
Cc1nn(-c2ccccc2)c(N)c1Sc1ccccc1[N+](=O)[O-],?,4%,-3%,?,-21%,19%[59 µM]
C/C(=N\NC(N)=S)c1ccccc1,-16%,3%,3%,-19%,-4%,?
COc1ccc(CCC(=O)NNC(=S)Nc2cccc(C(C)=O)c2)cc1,-18%,-12%,6%,-2%,-4%,40µM*
CC(=O)N1CN(Cc2ccccn2)Cc2c1sc1c2CCCC1,40µM*,13%,.,28µM*,28%,?
COC(=O)c1ccc(SC2CCCCC2)c([N+](=O)[O-])c1,?,-14%,-11%,?,-21%,16µM*
